Bioassay records from PubChem BioAssay.
Sampled rows, rich in hits. Any-hit rate of the full collection: about 10%.
ELG1 DNA repair: blocks ELG1-dependent DNA repair in HEK293T cells. HEK293T ELG1-luciferase reporter, luminescence, 16 h; DNA damage induced by 5-fluorouridine. Potency, µM (doses to about 46.1 µM), without a hit: top-dose activity change, negative = inhibition, hits mostly inhibitors. 2.3% of 330,000 active. AID 504467; also: % is scaled to controls: 0 for no effect and ±100 for the full control effect; nearly all actives have a fitted effect of over 55% in size
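Cells (2,000 per well) received 5-fluorouridine plus test compound or DMSO and were incubated 16 hr at 37 °C, 5% CO2. Luciferase activity was read by luminescence 30 min after ONE-Glo addition; signal suppression marked inhibition of damage-induced ELG1 function.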
RORgamma inh: blocks mouse ROR gamma transcriptional activity. P51450. Drosophila S2 Gal4-RORgamma UAS-luciferase reporter, 20 h. Potency, µM (top dose mostly 53.6 µM), without a hit: at the top dose activity change, negative = inhibition, actives largely listed as inhibitors. 5.4% of 310,000 active; also: % is scaled to controls: 0 for no effect and ±100 for the full control effect; nearly all actives have a fitted effect of over 60% in size
Target sequence (P51450 whole entry, looked up, the tested form may be a part): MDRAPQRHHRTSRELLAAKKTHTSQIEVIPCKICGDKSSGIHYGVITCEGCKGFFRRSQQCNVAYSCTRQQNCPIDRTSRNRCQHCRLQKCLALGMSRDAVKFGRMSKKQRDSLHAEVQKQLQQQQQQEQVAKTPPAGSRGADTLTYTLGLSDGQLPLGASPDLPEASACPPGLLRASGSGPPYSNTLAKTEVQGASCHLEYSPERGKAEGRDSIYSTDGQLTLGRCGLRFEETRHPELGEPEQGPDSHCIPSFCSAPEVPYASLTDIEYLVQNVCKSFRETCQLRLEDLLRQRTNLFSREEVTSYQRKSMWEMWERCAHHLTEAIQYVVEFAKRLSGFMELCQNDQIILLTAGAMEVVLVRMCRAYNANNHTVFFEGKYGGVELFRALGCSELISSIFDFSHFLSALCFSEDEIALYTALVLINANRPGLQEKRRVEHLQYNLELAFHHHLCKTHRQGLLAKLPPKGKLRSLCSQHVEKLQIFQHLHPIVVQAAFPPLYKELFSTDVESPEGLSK
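Using a luciferase readout, inhibitors were identified by reduced reporter activity in Drosophila cells coexpressing a copper-inducible Gal4–ROR gamma fusion and UAS-driven Photinus luciferase, incubated 20 hr after 700 uM copper sulfate.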
MCF10A rerep: DNA re-replication induction in MCF 10a cells | 2.9% of 350,000 active | Potency, µM (highest dose often 46.1 µM), for inactives: at the top dose activity, positive = re-replication, usual class: activators | MCF 10A DNA re-replication, Hoechst nuclear intensity, 48 h | AID 624296; also: % of control where 0% means no effect; nearly all actives have a fitted effect of over 50% in size
VP16 counter: inhibits Gal4-VP16 luciferase reporter, ROR gamma counter-screen; Drosophila S2 Gal4-VP16 UAS-luciferase, luminescence, 20 h; AID 2546; 3.5% of 310,000 active; Potency, µM (top dose mostly 53.6 µM), for inactives: at the highest dose activity, negative = inhibition, hits mostly inhibitors;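 also: Gal4-VP16 expression switched on by copper sulfate through the metallothionein promoter; % is scaled to controls: 0 for no effect and ±100 for the full control effect; nearly all actives have a fitted effect of over 50% in size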
SW480 rerep: DNA re-replication induction in SW480 cells. SW480 DNA re-replication, Hoechst DNA content imaging, 48 h. 1.8% of 340,000 active. Potency, µM (titrated, usually from 46.1 µM), for inactives: top-dose re-replication activation, hits mostly activators. AID 624297; also: % of control where 0% means no effect; nearly all actives have a fitted effect of over 55% in size
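Readout is total intensity of Hoechst-stained nuclei, excited at 405 nm and collected at 500-530 nm. Compound treatment lasted 48 hr at 37 C in 5% CO2 before staining.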
Numbers without * were called inactive; u = inconclusive; x = not tested or not shown; [ ] = remark or other dose. Calls follow the shape of the dose curve; as a rule, active = well fitted curve in the direction sought with a large enough effect; inconclusive = small, poorly fitted or top-dose-only effect, or another doubt; inactive = no such curve, though single readings can be large; an effect the other way counts as inactive or inconclusive. Potency is read from the fitted curve at half-maximal effect.

SMILES	ELG1 DNA repair	RORgamma inh	MCF10A rerep	VP16 counter	SW480 rerep
NC(=O)C1CC(O)CN1c1nc(CN2CCOCC2)nc2scc(-c3ccccc3)c12 (stereo not given)	1%	-33%	u	-9%	0%
COc1ccc(NS(=O)(=O)c2ccc(NC(=S)NC(=O)/C=C/c3ccccc3)cc2)nn1	-2%	u	18%	u	-2%
CC(C)N1CCc2c(sc(NC(=O)c3ccc4ccccc4c3)c2C(N)=O)C1	1%	u	9.2µM*	u	15µM*
Clc1ccc(CCNc2nc3ccccc3s2)cc1	u	11µM*	u	2%	15%
CC(=O)N/N=C/C1=CCC2CC1C2(C)C (stereo not given)	6%	-27%	1%	-3%	-2%
O=C(Nc1ccc(S(=O)(=O)N2CCCC2)cc1)c1c(F)cccc1F	-9%	32%	5%	5%	-11%
CSCCC(NC(=O)COc1ccccc1)C(=O)NCCOc1ccccc1 (stereo not given)	19%	x	-5%	x	-4%
O=S(=O)(NCCC1=CCCCC1)c1ccc(OC(F)(F)F)cc1	2%	x	u	x	2%
O=S(=O)(CCSc1nc2ccccc2s1)c1nc2ccccc2s1	u	7.1µM*	u	16µM*	u
Cc1nc2ccccc2n1CCc1nc2c3ccccc3nc(=S)n2[nH]1	4%	3.5µM*	-3%	10µM*	-8%
CCn1c(SCC(=O)Nc2cc(C)on2)nnc1-c1c[nH]c2ccccc12	7%	23%	7%	4%	0%
CCCCNC(=O)CCC(=O)Nc1ncc(-c2ccc(C)cc2)n1C	18%	2µM*	10%	4µM*	-5%
O=C(Cc1ccc(Cl)cc1)Nc1nc2ccccc2[nH]1	u	0.28µM*	6%	7.1µM*	9%
C/C(=N\NC(=O)C1CCCN(S(=O)(=O)c2ccccc2)C1)c1ccccn1 (stereo not given)	u	2.8µM*	u	5µM*	5%
CCC(CC)C(=O)OCC(=O)Nc1cc(OC)c([N+](=O)[O-])cc1C	u	23%	-4%	-8%	-8%
CCN(CC(=O)NC(C)(C)C)C(=O)COc1c(Cl)cc(Cl)c2ccc(C)nc12	-13%	1.3µM*	18%	3.2µM*	-9%
COc1ccc(S(=O)(=O)NCc2ccncc2)cc1NC(=O)c1ccccc1F	-6%	x	-5%	x	-17%
CNC(=S)N1CCC(NC(=O)C23CC4CC(CC(C4)C2)C3)CC1	12%	2%	-1%	-7%	6%
Cc1cccnc1Nc1nc(-c2ccc(O)cc2O)cs1	u	6.3µM*	u	u	-3%
O=C(C=Cc1ccccc1)c1ccc([N+](=O)[O-])cc1	x	x	160%	x	16µM*
CC(=O)c1c(C)[nH]c(C(=O)COC(=O)CCCOc2ccccc2)c1C	-1%	14%	-9%	3%	5%
COc1ccc(/C=N/NC(=O)CC(=O)NCc2cccnc2)cc1[N+](=O)[O-]	7%	x	-1%	x	-5%
CCOc1ccc(N(Cc2ccc(C(=O)O)cc2)S(=O)(=O)c2ccc(C)cc2)cc1	0%	33%	3.7µM*	-8%	u
O=C(COc1ccc(-n2cnnn2)cc1)Nc1cccc(Cl)c1Cl	0%	-3%	-1%	-4%	0%
Cc1ccc(C)c(/C=N/n2cc(-c3ccccc3)[nH]c2=S)c1	u	0.28µM*	u	u	-1%
SMILES	ELG1 DNA repair	RORgamma inh	MCF10A rerep	VP16 counter	SW480 rerep
CC(C)Cn1c(/C=N/Nc2nc3ccccc3[nH]2)nc2ccccc21	17%	1.8µM*	10%	1.1µM*	u
OCCN(CCO)c1nc(-c2ccccc2)nc2c1oc1ccccc12	23µM*	-8%	-3%	-3%	-5%
Cc1ccc(-n2nc3c([n+]2[O-])CCc2c-3no[n+]2[O-])cc1	u	-11%	2%	u	u
O=[N+]([O-])c1ccc(Nc2cccc(F)c2)nc1	3%	0%	0.73µM*	-3%	-2%
Cc1cc[n+](-c2ccccc2)c2ccccc12	10µM*	28%	-3%	11µM*	-1%
O=C(COC(=O)CNC(=O)c1ccc(Br)o1)Nc1ccccc1OC(F)F	u	23%	4%	2%	-35%
O=C1NC(c2ccc(O)cc2)Nc2ccccc21 (stereo not given)	2%	20%	12µM*	1%	u
C/C(=N/Nc1nc(-c2ccccc2)cc(-c2ccccc2)n1)c1ccc(N)cc1	8.2µM*	10µM*	x	u	x
N/C(=N\OC(=O)COc1ccccc1)c1ccccn1	u	23%	4%	0%	18µM*
O=C(Cc1ccccc1)Nc1nc2ccccc2[nH]1	u	13µM*	u	16µM*	u
COc1ccccc1CNc1ncnc2ccc(-c3ccccc3OC)cc12	x	u	x	22µM*	x
Cc1ccc(-c2cc(C(F)(F)F)n3nc(C(=O)Nc4ccon4)cc3n2)cc1C	2%	1%	u	-2%	u
O=C1C(Cc2ccccc2)Nc2ncnc(N3CCN(c4ccccc4)CC3)c2N1Cc1ccc(Cl)cc1 (stereo not given)	-3%	x	-14%	x	11%
COCCn1c(SC(C)C(=O)Nc2ccc(Cl)cn2)nnc1-c1ccncc1 (stereo not given)	4%	1%	3%	-3%	-2%
CCc1nnc(NC(=O)CSc2nccn2-c2cccc(C)c2C)s1	9.2µM*	2.8µM*	u	18µM*	u
COc1ccccc1C(=O)Nc1ccc2c(c1)nc(CCNC(=O)c1ccco1)n2C	23%	13%	u	-11%	5.2µM*
Cc1ccc(C(=O)N/N=C2\SCC(=O)N2c2cc(C)ccc2C)cc1	27%	u	-1%	13µM*	-3%
COCCN(C(=O)c1cc(Cl)ccn1)c1c(N)n(Cc2ccccc2)c(=O)[nH]c1=O	9%	x	-1%	x	-8%
COc1ccc2c(c1)c1ncn(CCN3CCCC3)c(=O)c1n2C	-4%	u	18%	1%	-4%
Cc1ccc(C(=O)CSc2nnnn2-c2ccccc2)o1	-3%	u	0.41µM*	-3%	-24%
O=C(CC(=O)c1cc(Cl)ccc1O)c1ccccc1	u	u	21µM*	11µM*	u
CCNC(=O)CC1S/C(=N/N=C(\C)c2ccccc2)NC1=O (stereo not given)	-1%	-2%	0%	-11%[10 µM]	-9%
CC(C)(C)[C@H]1COC(=O)[C@@H](Cc2ccc(F)cc2)CC/C=C/C[C@@H](CC(=O)N[C@H](CO)Cc2ccccc2)C(=O)N1	-12%	x	10%	x	19%
COc1ccc(O)c(C(=O)CC(=O)c2ccccc2C)c1	u	20%	u	0.71µM*	21µM*
